# Measured values from the supplement of paper PMC10849652.
# The full data set covers some 7,900 targets. This sample favours those with a hit. About 0.6% of all pairs of compound and target were hits. Values without a mark were called inactive.
# Experiments:
# Assay in all cases: log2 fold change, soluble protein after heating vs DMSO (PISA); higher = thermal stabilisation; K562 cells, 10 uM, 30 min; active = over 0.2 and 3.5 SD of the protein, either way, in both replicates (recomputed)
# [1] = compound: CC1=C(C=C(C=C1)NC(=O)C2=CC(=CC=C2)C(C)(C)C#N)NC3=CC4=C(C=C3)N=CN(C4=O)C
# Summary of the method: (§1)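 Quantification of soluble protein used TMTpro 16plex LC-MS/MS, with channel sums equalised. Samples were the supernatant after 21,000xg for 90 min of pooled aliquots from K562 cells (2×10^6 cells/mL) treated with 10 μM compound for 30 min, heated for 3 min over 48°C-58°C, and extracted in PBS with 0.5% NP-40 at 4°C. Values, from duplicates, describe thermal stability against control samples on a log2 fold-change scale.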
# [2] = compound: CC1=C(C=C(C=C1)NC(=O)C2=CC(=CC=C2)N(C)C)NC(=O)C3=CC=C(C=C3)O
# Summary of the method: as §1
# [3] = compound: CC1=CC=C(C=C1)SC2=C3C=C(SC3=CN=C2)C(=O)N
# Summary of the method: as §1
# [4] = compound: CC1=NC(=CC=C1)C2=C(N=C(N2)C(C)(C)C)C3=CC4=NC=CN=C4C=C3
# Summary of the method: as §1
# Nexturastat A = compound: CCCCN(Cc1ccc(C(=O)NO)cc1)C(=O)Nc1ccccc1 [Nexturastat A]
# Summary of the method: as §1
# vemurafenib = compound: CCCS(=O)(=O)Nc1ccc(F)c(C(=O)c2c[nH]c3ncc(-c4ccc(Cl)cc4)cc23)c1F [vemurafenib]
# Summary of the method: as §1
# [5] = compound: CCCS(=O)(=O)Nc1ccc(F)c(C(=O)c2c[nH]c3ncc(Cl)cc23)c1F
# Summary of the method: as §1
# [6] = compound: CCCc1cc(C)[nH]c(=O)c1CNC(=O)c1cc(-c2ccnc(N3CCN(C)CC3)c2)cc2c1cnn2C(C)C
# Summary of the method: as §1
# givinostat = compound: CCN(CC)Cc1ccc2cc(COC(=O)Nc3ccc(C(=O)NO)cc3)ccc2c1 [givinostat]
# Summary of the method: as §1
# barasertib = compound: CCN(CCCOc1ccc2c(Nc3cc(CC(=O)Nc4cccc(F)c4)[nH]n3)ncnc2c1)CCOP(=O)(O)O [barasertib]
# Summary of the method: as §1
# [7] = compound: CC[C@@H]1C(=O)N(C)c2cnc(Nc3ccc(C(=O)NC4CCN(C)CC4)cc3OC)nc2N1C1CCCC1
# Summary of the method: as §1
# volasertib = compound: CC[C@@H]1C(=O)N(C)c2cnc(Nc3ccc(C(=O)N[C@H]4CC[C@H](N5CCN(CC6CC6)CC5)CC4)cc3OC)nc2N1C(C)C [volasertib]
# Summary of the method: as §1
# [8] = compound: CC[C@H](C)N1C=C(C2=C(C=C(C=C21)C3=CN=C(C=C3)N4CCNCC4)C(=O)NCC5=C(C=C(NC5=O)C)C)C
# Summary of the method: as §1
# epoxomicin = compound: CC[C@H](C)[C@@H](C(=O)N[C@@H]([C@@H](C)O)C(=O)N[C@@H](CC(C)C)C(=O)[C@]1(CO1)C)NC(=O)[C@H]([C@@H](C)CC)N(C)C(=O)C [epoxomicin]
# Summary of the method: as §1
# [9] = compound: CCn1c(C(=O)N(C2CC2)C2CC2)cc2c3c(ncn3C)c(Nc3cc(C)n(C)n3)nc21
# Summary of the method: as §1
# [10] = compound: CCn1cc(-c2ccnc3[nH]c(-c4cccc(CN(C)C)c4)cc23)c(-c2ccc(NC(=O)N(C)C)cc2)n1
# Summary of the method: as §1
# [11] = compound: CN(C)CC(=O)Nc1ccc2[nH]c(=O)c3ccccc3c2c1
# Summary of the method: as §1
# rosiglitazone = compound: CN(CCOC1=CC=C(C=C1)C[C@H]2C(=O)NC(=O)S2)C3=CC=CC=N3 (racemic) [rosiglitazone]
# Summary of the method: as §1
# [12] = compound: CN1CCC(CNc2ccc3ncc(-c4cccc(OC(F)(F)F)c4)n3n2)CC1
# Summary of the method: as §1
# [13] = compound: CN1C2=C(C3=C1C(=O)N(N=C3)CC4=CC(=CC=C4)N)SC(=C2)S(=O)C
# Summary of the method: as §1
# Sequence of UniProt P42574 (P42574 whole entry, looked up): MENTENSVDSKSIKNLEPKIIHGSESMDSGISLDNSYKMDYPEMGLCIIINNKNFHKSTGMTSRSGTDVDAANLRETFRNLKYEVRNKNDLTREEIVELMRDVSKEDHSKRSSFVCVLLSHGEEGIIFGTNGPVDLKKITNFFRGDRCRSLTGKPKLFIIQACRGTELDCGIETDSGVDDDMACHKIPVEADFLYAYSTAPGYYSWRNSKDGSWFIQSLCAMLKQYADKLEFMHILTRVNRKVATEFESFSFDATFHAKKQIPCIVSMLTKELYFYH
# Sequence of UniProt P15954 (P15954 whole entry, looked up): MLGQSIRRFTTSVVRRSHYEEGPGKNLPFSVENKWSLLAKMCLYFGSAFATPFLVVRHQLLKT
# Sequence of UniProt Q53ET0 (Q53ET0 whole entry, looked up): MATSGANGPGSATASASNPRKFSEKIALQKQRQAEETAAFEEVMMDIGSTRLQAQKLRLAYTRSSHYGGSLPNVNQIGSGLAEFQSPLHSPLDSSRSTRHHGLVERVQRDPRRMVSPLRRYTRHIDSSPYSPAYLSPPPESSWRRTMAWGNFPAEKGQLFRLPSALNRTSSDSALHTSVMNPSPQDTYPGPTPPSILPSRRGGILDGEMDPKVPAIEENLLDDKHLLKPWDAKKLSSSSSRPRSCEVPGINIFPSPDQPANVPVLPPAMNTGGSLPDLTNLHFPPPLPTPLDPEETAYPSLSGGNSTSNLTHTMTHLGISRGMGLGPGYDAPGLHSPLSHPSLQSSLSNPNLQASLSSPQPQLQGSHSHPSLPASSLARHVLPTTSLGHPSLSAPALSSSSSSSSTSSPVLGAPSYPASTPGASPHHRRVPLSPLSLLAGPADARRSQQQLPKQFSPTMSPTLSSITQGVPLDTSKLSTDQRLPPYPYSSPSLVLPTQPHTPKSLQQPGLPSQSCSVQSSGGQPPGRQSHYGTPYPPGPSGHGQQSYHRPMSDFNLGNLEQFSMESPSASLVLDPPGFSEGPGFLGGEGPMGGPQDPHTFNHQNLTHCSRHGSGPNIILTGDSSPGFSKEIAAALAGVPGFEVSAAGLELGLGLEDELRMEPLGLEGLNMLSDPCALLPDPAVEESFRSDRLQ
# Sequence of UniProt Q8IWV2 (Q8IWV2 whole entry, looked up): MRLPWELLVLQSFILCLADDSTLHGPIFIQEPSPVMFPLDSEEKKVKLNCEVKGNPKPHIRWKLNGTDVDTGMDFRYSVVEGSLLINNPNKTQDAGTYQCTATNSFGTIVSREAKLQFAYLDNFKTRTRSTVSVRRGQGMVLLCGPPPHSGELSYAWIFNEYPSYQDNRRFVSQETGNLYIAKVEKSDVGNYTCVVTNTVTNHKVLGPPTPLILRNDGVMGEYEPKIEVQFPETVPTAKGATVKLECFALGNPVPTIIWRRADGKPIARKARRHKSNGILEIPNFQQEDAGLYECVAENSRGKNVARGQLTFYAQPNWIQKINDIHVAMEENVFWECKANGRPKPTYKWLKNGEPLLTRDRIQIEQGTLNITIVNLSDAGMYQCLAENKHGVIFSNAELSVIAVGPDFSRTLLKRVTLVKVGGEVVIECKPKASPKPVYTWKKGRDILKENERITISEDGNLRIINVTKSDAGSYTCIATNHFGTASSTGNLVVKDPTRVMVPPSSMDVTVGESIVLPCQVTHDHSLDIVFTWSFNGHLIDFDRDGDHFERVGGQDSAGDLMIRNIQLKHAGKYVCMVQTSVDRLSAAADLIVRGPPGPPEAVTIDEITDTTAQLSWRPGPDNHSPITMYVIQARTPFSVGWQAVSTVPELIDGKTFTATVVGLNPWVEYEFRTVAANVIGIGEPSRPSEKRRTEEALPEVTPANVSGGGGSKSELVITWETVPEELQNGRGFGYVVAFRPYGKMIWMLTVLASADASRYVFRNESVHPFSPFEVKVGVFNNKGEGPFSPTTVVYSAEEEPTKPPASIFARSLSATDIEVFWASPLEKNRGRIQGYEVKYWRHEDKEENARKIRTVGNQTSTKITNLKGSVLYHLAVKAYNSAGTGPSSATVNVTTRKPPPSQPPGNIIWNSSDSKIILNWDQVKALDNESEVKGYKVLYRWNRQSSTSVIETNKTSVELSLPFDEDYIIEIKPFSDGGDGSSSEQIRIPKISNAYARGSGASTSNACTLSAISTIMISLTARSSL
# Sequence of UniProt Q8NHZ8 (Q8NHZ8 whole entry, looked up): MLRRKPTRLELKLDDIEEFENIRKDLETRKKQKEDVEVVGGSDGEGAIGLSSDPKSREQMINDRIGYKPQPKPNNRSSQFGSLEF
# Sequence of UniProt P51790 (P51790 whole entry, looked up): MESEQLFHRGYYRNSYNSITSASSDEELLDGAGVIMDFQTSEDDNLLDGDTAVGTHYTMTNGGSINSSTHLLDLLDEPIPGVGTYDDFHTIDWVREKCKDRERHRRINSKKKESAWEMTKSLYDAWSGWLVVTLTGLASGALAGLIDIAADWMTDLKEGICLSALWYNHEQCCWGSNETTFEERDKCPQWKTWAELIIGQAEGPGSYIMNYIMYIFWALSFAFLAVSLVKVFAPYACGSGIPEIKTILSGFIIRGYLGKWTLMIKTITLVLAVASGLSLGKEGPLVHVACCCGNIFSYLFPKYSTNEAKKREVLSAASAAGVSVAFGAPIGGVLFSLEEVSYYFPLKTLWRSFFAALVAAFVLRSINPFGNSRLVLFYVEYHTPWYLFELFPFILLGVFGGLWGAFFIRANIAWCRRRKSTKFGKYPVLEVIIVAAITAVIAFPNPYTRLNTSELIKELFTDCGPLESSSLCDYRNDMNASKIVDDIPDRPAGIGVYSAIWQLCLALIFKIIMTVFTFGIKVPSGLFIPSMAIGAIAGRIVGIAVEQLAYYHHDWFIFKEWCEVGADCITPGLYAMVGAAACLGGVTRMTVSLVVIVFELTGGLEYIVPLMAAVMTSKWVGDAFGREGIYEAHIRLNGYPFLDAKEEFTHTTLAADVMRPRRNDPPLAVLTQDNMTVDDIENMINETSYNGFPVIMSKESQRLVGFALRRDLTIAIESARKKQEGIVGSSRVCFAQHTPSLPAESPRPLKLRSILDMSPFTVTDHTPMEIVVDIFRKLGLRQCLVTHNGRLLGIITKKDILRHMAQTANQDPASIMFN
# Sequence of UniProt O15182 (O15182 whole entry, looked up): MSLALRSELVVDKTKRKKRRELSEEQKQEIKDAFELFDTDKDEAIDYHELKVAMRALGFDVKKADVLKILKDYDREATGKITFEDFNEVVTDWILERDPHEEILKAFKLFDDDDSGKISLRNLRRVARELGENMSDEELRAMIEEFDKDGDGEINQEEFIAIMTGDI
# Sequence of UniProt P30305 (P30305 whole entry, looked up): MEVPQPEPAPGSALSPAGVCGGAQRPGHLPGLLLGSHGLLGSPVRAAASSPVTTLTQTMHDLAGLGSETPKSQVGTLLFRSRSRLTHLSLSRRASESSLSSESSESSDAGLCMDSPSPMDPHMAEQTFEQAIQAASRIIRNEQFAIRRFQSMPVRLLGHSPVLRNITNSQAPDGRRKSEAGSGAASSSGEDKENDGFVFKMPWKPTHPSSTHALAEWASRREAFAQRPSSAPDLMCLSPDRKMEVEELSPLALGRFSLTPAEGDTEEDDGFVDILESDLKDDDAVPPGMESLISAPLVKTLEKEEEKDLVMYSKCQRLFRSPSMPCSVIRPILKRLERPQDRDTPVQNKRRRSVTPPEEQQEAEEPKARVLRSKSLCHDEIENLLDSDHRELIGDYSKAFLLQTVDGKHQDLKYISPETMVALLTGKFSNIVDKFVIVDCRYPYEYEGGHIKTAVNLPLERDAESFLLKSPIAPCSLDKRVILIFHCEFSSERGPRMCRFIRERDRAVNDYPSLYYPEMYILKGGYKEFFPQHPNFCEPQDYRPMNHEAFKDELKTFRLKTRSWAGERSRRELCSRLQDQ
# Sequence of UniProt Q8N163 (Q8N163 whole entry, looked up): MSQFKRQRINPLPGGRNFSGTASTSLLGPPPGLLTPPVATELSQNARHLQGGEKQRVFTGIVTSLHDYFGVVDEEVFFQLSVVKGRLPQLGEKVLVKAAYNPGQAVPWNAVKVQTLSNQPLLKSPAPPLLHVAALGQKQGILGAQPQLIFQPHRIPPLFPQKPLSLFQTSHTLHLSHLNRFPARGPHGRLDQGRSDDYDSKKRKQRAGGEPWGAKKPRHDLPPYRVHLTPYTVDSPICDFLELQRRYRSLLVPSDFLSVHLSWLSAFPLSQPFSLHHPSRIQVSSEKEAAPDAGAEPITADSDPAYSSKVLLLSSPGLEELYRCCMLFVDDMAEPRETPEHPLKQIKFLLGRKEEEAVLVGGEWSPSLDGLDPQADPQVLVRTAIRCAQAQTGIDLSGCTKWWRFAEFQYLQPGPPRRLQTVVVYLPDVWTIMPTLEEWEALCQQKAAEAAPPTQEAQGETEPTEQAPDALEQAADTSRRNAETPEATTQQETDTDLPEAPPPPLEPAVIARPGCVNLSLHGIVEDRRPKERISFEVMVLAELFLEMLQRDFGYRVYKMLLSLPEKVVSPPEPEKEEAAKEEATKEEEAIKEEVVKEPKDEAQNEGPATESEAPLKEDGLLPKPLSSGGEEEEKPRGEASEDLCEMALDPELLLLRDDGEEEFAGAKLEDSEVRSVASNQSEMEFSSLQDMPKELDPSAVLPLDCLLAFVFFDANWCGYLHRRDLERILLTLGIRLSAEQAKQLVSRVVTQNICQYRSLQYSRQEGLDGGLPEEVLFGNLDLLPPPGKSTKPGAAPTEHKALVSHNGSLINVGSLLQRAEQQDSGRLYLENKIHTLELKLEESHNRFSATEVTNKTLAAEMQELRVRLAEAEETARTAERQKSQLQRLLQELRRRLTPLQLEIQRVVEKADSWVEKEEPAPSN
# Sequence of UniProt Q9NPF2 (Q9NPF2 whole entry, looked up): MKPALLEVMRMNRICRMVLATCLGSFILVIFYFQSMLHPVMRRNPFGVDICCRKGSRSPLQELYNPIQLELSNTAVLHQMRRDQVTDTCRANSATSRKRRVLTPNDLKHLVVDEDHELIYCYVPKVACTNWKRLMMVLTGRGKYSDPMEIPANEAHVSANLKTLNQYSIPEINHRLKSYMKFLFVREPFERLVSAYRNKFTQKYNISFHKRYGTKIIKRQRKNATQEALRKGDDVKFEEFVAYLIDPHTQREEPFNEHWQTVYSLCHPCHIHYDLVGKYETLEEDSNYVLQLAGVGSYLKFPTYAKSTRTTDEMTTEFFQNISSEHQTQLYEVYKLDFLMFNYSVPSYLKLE
Target,log2 fold change [1],log2 fold change [2],log2 fold change [3],log2 fold change [4],log2 fold change (Nexturastat A),log2 fold change (vemurafenib),log2 fold change [5],log2 fold change [6],log2 fold change (givinostat),log2 fold change (barasertib),log2 fold change [7],log2 fold change (volasertib),log2 fold change [8],log2 fold change (epoxomicin),log2 fold change [9],log2 fold change [10],log2 fold change [11],log2 fold change (rosiglitazone),log2 fold change [12],log2 fold change [13]
CHST11 (UniProt Q9NPF2),0.019,0.099,0.189,0.047,0.013,0.027,0.384 (active),0.089,-0.029,0.049,-0.215,-0.187,-0.078,0.011,0.043,-0.017,-0.045,-0.044,0.022,–
CDC26 (UniProt Q8NHZ8),-0.026,0.029,-0.025,0.021,0.067,0.534 (active),-0.048,0.056,0.056,0.007,0.06,0.037,-0.068,-0.031,0.085,0.003,0.158,-0.008,0.131,0.107
CASP3 (UniProt P42574),-0.049,0.086,0.009,0.065,-0.025,-0.009,0.022,0.113,-0.029,-0.005,0.012,0.014,-0.033,0.273 (active),0,0.018,-0.021,0.014,0.019,-0.097
CCAR2 isoform 2 (UniProt Q8N163),0.032,-0.048,-0.017,0.001,0,0.042,0.05,0.28,0.144,0.026,-0.08,-0.343 (active),0.031,-0.018,-0.057,-0.025,0.044,0.047,-0.145,0.003
C1D (UniProt Q13901),0.058,0.002,-0.015,-0.045,-0.053,-0.046,-0.175,-0.019,-0.002,0.104,0.088,0.076,-0.034,0.02,0,-0.021,-0.127,-0.008,0.096,–
CNTN4 (UniProt Q8IWV2),-0.053,0,0.035,-0.244,0.342,-0.038,0.058,0.364,0.278,0.055,-0.016,-0.14,-0.084,0.149,-0.208,-0.157,0,-0.021,-0.102,-0.077
CDC25B isoform 4 (UniProt P30305),0.203,-0.022,-0.008,-0.004,-0.039,0.054,-0.077,-0.352,0.032,-0.044,-0.003,-0.049,-0.266,0.1,-0.031,-0.092,-0.021,-0.012,-0.081,–
COX7C (UniProt P15954),-0.057,-0.187,-0.01,0.088,0.027,-0.018,-0.085,0.143,-0.271,0.061,0.035,-0.163,-0.114,0.203,-0.01,0.095,-0.058,-0.025,-0.052,-0.026
CRTC2 (UniProt Q53ET0),0.055,0.055,-0.051,0.017,-0.03,0.039,0.031,0.103,0.181,0.062,0.014,0.016,0.061,0.098,-0.023,–,-0.009,-0.043,–,–
CETN3 (UniProt O15182),0.001,0.012,-0.099,-0.102,-0.01,-0.056,-0.164,-0.116,0.008,0.043,0.037,-0.028,0.006,0.042,0.032,-0.014,-0.043,0.032,-0.287 (active),-0.013
CLCN3 isoform 2 (UniProt P51790),-0.055,0.002,0.008,0.061,-0.026,0,0.03,-0.023,0.029,-0.006,-0.047,-0.113,0.026,0.003,0.018,-0.032,0.024,0.001,-0.079,-0.028
